Key:
Assay in all cases: log2 ratio of Biotin-Ahx-Ub-VS probe labelling (fragment/DMSO); higher = less target engagement (more negative = stronger competition), active = hit call of the paper (q ≤ 0.05, log2 ratio ≤ -1)
Conditions in all cases: compound concentration: 200 uM; treatment time: 3 h
USP9X = USP9X (UniProt Q93008)
In short: (§1)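 Using Biotin-Ahx-Ub-VS at 0.5 µM final for 1 h, DUBs were labelled in HEK293T lysate (495 µg per sample) that had first been treated in triplicate with fragment at 200 µM or vehicle for 3 h. NeutrAvidin enrichment, LysC and trypsin digestion and diaPASEF LC-MS/MS followed. Spectronaut label-free quantities were global-median-normalised. Values are average log2 fragment/vehicle ratios by unpaired t-test, using proteins with ≥2 unique peptides.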

UniProt O00487 = target: UniProt O00487
UniProt O00487, sequence (O00487 whole entry): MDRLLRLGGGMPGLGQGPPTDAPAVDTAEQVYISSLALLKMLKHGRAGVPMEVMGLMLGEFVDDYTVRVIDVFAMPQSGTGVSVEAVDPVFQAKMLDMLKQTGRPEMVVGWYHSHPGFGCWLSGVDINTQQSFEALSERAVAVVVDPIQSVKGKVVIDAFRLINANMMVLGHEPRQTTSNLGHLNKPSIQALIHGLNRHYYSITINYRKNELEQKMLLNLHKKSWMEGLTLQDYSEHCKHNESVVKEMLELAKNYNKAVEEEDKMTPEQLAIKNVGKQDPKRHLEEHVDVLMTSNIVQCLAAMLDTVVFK
In short: as §1

UniProt O00507 = target: UniProt O00507
In short: as §1

UniProt P51784 = target: UniProt P51784
UniProt P51784, sequence (P51784 whole entry): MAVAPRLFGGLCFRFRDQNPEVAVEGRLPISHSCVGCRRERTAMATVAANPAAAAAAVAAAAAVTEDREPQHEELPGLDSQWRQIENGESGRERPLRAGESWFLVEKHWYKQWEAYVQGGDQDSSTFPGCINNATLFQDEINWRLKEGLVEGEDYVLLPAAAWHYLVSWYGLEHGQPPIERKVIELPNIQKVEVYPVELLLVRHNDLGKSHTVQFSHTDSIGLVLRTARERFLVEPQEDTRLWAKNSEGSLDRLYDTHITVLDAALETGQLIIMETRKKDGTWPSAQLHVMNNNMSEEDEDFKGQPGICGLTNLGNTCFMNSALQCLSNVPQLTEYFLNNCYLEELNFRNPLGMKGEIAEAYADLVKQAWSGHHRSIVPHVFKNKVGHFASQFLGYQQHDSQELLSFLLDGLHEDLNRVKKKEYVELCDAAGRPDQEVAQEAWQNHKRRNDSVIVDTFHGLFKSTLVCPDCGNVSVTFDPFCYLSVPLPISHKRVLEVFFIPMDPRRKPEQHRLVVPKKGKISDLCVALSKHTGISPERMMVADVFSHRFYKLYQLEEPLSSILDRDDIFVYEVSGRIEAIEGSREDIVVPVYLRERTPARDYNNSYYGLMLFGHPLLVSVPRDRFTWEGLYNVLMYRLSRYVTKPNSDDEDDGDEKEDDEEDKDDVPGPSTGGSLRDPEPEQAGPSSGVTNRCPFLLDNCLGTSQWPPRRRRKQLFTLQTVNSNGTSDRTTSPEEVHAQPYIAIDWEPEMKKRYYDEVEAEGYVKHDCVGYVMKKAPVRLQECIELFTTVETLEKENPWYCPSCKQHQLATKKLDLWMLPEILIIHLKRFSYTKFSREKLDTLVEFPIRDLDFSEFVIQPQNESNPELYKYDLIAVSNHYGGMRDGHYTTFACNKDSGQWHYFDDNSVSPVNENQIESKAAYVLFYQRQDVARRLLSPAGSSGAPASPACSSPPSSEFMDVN
In short: as §1

UniProt Q5T2D3 = target: T1, UniProt Q5T2D3
T1 sequence (whole entry): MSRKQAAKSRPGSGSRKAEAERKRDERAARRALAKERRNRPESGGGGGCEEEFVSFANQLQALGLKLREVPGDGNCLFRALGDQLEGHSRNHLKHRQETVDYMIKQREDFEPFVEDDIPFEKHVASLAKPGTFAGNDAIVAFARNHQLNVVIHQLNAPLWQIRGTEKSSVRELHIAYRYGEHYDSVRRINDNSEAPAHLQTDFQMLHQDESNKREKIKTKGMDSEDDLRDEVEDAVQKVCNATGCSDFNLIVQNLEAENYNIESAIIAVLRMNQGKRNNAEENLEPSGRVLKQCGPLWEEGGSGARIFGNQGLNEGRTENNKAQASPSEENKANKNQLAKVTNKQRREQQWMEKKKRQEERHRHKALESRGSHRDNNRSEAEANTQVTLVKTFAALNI
In short: as §1

UniProt Q8TE49 = target: T2, UniProt Q8TE49
T2 sequence (whole entry): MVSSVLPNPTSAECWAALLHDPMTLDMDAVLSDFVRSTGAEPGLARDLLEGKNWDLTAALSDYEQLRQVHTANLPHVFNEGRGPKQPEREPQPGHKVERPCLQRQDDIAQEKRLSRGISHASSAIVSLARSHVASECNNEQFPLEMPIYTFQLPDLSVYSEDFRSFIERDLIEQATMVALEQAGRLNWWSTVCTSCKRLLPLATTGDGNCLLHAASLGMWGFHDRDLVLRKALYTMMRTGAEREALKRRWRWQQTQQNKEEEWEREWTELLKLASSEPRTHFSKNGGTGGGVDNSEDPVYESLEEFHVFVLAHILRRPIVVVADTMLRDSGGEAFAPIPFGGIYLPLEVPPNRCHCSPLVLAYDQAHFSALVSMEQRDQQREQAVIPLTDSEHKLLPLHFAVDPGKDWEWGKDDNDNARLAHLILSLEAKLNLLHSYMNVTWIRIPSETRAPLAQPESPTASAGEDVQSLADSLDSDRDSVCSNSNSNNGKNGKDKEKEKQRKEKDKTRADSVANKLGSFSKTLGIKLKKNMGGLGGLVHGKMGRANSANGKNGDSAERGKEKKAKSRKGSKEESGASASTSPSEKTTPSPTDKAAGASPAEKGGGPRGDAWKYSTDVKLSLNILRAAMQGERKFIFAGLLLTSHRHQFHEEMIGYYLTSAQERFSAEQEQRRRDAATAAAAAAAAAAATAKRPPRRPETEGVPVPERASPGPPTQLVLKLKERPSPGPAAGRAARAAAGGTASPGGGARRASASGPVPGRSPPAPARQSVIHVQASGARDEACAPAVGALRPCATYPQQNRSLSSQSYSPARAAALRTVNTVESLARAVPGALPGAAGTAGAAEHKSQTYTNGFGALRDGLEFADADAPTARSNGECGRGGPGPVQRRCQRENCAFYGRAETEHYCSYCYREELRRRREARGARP
In short: as §1

UniProt Q9P2H5 = target: T3, UniProt Q9P2H5
T3 sequence (whole entry): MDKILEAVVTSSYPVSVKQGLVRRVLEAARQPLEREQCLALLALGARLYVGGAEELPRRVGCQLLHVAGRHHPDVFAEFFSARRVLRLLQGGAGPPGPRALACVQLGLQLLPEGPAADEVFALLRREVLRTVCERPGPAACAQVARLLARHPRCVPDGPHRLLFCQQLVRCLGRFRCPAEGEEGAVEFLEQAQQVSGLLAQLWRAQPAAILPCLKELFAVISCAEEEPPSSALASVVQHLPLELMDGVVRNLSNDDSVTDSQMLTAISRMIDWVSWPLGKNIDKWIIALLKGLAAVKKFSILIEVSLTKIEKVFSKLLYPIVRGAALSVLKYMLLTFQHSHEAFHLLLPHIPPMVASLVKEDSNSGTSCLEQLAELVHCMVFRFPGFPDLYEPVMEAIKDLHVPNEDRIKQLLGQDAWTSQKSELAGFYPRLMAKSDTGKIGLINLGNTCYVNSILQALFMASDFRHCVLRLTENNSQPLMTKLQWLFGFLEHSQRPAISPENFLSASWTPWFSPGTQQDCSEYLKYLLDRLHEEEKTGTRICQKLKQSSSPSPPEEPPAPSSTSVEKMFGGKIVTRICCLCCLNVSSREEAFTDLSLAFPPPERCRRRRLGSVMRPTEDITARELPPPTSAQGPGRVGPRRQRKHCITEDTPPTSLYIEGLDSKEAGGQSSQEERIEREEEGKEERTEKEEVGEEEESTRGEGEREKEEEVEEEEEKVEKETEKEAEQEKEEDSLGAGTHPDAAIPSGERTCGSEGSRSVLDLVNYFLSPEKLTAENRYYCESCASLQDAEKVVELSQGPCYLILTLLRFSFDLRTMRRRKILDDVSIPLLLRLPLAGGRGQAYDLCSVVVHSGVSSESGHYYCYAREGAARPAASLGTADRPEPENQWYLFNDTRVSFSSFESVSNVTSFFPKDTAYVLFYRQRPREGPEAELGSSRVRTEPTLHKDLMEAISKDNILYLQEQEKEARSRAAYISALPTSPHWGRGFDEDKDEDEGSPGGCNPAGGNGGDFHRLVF
In short: as §1

UniProt Q9UGI0 = target: T4, UniProt Q9UGI0
T4 sequence (whole entry): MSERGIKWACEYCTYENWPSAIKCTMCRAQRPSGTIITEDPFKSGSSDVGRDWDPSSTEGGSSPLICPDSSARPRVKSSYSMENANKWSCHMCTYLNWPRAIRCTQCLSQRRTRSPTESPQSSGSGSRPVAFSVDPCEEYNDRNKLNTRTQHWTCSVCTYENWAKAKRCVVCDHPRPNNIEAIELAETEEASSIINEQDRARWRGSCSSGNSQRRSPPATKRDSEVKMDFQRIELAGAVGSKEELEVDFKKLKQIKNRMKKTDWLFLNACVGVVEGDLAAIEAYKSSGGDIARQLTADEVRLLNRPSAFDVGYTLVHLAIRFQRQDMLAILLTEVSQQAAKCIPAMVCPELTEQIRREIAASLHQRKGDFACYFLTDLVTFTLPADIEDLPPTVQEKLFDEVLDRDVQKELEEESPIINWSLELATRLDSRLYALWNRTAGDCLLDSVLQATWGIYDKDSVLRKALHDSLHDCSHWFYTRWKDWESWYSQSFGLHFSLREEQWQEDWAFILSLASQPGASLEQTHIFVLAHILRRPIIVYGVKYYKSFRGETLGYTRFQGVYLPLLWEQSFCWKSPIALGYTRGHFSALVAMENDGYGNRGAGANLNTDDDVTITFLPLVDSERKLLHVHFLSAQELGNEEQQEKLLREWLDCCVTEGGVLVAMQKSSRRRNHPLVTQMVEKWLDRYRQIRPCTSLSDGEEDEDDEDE
In short: as §1

YOD1 = target: T5, YOD1 (UniProt Q5VVQ6)
T5 sequence (whole entry): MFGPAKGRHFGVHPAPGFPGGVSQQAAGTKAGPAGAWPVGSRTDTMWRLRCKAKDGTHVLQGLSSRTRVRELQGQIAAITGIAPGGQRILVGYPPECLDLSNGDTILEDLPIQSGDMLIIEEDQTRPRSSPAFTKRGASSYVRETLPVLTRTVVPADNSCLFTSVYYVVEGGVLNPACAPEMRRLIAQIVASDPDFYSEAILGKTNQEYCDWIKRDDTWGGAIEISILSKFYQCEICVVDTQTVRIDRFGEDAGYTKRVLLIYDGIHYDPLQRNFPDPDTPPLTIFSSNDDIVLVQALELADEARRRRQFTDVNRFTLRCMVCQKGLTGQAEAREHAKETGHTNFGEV
In short: as §1

Measured: log2 ratio of Biotin-Ahx-Ub-VS probe labelling

USP9X, sequence (Q93008 whole entry, the tested form may be a part): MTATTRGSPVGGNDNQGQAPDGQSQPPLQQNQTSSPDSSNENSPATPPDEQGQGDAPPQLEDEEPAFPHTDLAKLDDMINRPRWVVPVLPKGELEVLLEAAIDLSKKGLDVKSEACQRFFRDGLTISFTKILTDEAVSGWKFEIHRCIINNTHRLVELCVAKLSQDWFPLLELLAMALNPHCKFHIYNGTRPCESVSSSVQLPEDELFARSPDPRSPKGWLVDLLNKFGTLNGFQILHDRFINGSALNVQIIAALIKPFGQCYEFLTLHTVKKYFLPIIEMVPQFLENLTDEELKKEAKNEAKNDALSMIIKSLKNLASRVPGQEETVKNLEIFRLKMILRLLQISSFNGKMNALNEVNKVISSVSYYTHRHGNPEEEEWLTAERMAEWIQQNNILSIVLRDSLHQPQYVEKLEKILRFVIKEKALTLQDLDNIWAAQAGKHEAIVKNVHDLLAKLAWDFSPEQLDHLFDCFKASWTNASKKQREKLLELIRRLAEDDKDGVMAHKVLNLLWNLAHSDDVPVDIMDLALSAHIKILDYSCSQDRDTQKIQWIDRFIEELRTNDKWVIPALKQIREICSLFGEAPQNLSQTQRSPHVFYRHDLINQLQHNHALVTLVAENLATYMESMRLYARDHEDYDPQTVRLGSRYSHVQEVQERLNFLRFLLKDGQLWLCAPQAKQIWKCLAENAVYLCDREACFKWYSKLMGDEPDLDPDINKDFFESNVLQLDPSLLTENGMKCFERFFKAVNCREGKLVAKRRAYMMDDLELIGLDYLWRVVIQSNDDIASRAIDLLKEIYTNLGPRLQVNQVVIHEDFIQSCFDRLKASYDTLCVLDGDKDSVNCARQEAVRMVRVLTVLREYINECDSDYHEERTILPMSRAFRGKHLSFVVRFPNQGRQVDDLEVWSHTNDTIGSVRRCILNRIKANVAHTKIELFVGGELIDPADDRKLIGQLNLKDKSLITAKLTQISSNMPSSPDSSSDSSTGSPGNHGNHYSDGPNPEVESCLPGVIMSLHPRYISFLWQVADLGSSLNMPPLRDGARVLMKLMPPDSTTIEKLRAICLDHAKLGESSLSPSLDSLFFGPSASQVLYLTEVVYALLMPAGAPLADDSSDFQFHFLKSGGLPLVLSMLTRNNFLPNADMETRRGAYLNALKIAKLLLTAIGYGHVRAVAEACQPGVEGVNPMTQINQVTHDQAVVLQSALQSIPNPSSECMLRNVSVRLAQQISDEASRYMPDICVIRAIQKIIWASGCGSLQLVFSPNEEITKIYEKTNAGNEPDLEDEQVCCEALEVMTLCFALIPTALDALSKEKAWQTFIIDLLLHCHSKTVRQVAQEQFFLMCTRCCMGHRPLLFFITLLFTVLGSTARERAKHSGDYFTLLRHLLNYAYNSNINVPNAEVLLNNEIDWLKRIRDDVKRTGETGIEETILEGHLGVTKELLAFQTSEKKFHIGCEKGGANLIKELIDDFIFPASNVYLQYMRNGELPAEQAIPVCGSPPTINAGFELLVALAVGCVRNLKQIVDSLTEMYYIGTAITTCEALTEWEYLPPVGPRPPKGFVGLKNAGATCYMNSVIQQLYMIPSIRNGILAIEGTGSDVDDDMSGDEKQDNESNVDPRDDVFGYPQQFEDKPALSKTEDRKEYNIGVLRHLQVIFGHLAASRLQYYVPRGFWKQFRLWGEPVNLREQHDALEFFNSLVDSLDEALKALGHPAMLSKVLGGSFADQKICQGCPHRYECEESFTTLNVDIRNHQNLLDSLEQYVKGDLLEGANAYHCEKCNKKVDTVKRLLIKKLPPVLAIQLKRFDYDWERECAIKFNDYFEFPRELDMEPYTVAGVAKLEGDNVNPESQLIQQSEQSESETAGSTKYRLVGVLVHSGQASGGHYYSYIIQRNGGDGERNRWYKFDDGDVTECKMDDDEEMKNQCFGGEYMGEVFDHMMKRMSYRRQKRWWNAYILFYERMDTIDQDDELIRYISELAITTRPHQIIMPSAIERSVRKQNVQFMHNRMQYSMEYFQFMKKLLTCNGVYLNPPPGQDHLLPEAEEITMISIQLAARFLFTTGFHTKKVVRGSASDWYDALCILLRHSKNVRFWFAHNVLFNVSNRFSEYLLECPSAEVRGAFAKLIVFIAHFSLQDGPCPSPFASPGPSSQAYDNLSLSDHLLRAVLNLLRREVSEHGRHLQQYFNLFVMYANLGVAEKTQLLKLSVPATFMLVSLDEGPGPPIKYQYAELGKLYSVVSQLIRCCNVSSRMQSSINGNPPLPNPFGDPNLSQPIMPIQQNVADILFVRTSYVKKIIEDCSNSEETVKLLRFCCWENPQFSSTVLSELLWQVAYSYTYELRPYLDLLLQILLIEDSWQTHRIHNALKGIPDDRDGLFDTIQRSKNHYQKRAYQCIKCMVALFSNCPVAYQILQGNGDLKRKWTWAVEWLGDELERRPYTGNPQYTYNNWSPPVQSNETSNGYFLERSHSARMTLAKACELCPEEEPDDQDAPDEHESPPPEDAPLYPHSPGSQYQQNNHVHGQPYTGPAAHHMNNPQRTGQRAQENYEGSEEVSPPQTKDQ

CC1Cc2ccccc2N1C(=O)CCl (centres undefined)
inactive: USP9X -0.267 | UniProt O00487 -0.194 | UniProt O00507 -0.438 | UniProt P51784 -0.254 | UniProt Q5T2D3 -0.151 | UniProt Q8TE49 -0.28 | UniProt Q9P2H5 -0.127 | UniProt Q9UGI0 -0.604 | YOD1 -0.114
